# Results as given in PubChem BioAssay (NCI).
# About 83,000 compounds went through this panel and 20% of them were active in at least one assay; those are over-represented in the sample as a whole.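 96-well plates, one dose, 48 hours. Percent growth reported; active if below 10.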 Values without a mark were called inactive. Calls of active or inactive are those of the source.
# Tested on: MDA-MB-468 breast
# Assay: NCI-60 one-dose screen, 48 h (100 = growth as untreated, 0 = no growth, -100 = all killed)
# Settings: 10 µM unless noted
row,Compound,growth
1,NC1(C(=O)N[C@@H](CCO)c2ccc(Cl)cc2)CCN(c2ncnc3[nH]ccc23)CC1,4.8% (active)
2,Cc1sc(NC(=O)c2ccc(C(C)(C)C)cc2)c(C(=O)O)c1C,80%
3,C[C@@H](Oc1cc(-c2cnn(C3CCNCC3)c2)cnc1N)c1c(Cl)ccc(F)c1Cl,-79.8% (active)
